1 compound from PubChem BioAssay (EPA / NIEHS) can be followed below.

Records with an inconclusive call do not appear. Calls of active or inactive are those of the source. Rule for the calls, unless noted: active = hit-call score of the fitted dose curve at least 0.9, where 1 is the maximum; inactive = score below 0.9.

Test [1] can be described thus: IUF_NPC1_viability_72hr: Viability Assessment at 72 hours in the Leibniz Research Institute for Environmental Medicine (IUF) Neural Progenitor Cell Proliferation Assay (NPC1) (AID 2284209). The procedure, abridged:
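Viability was measured by resazurin-to-resorufin fluorescence (alamar blue) after 72 h of continuous exposure without compound renewal. Each well held one hNPC sphere (gestational week 16-19 fetal cortex, 0.25-0.35 mm) cultured in EGF/FGF proliferation medium at 37C and pH 7.2-7.6.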

The nature of test [2]: CCTE_Mundy_HCI_Cortical_Synap_Neur_Matur_NeuriteSpotCountPerNeuriteLength: CCTE's Synaptogenesis and Neurite Maturation Assay in rat cortical cells for Neurite Spot Count per Neurite Length, Mundy Lab (AID 2284210). Put shortly:
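Synaptophysin spots per unit neurite length, measured by automated imaging of MAP2/synaptophysin/Hoechst-stained neurons. Cultures from rat cortex received chemical at DIV 7 with media change through DIV 12; glial growth arrested by AraC at DIV 5; DMSO baseline.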

Test [3] can be described thus: CCTE_Mundy_HCI_Cortical_NOG_NeuriteLength: CCTE's Neurite Outgrowth Assay in rat cortical cells for Neurite Length, Mundy Lab (AID 2284213). The procedure, abridged: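 First, rat primary cortical cells were plated and, 2 h later, given test chemical as a 1/10 dilution. Finally, βIII-tubulin immunostaining enabled automated imaging of neurite length.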
Test [4] can be described thus: CCTE_Mundy_HCI_Cortical_Synap_Neur_Matur_NeuriteLength: CCTE's Synaptogenesis and Neurite Maturation Assay in rat cortical cells for Neurite Length, Mundy Lab (AID 2284214). The procedure, abridged:
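Neurite length quantified by automated high-content imaging of MAP2, synaptophysin and Hoechst staining. Rat cortical cells received chemical from DIV 7 to DIV 12 […], glial growth arrested by AraC at DIV 5; DMSO baseline.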

Test [5] in a line: CCTE_Mundy_HCI_Cortical_Synap_Neur_Matur_SynapseCount: CCTE's Synaptogenesis and Neurite Maturation Assay in rat cortical cells for Synapse Count, Mundy Lab (AID 2284218). Put shortly:
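High-content imaging of synaptophysin puncta per MAP2-positive neuron (Hoechst nuclei) in rat cortical cells exposed DIV 7–12 after glial arrest with AraC at DIV 5; decrease relative to DMSO scored.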

The nature of test [6]: CCTE_Mundy_HCI_hN2_NOG_NeuriteCount: CCTE's Neurite Outgrowth Assay in human hN2 cells for Neurite Count, Mundy Lab (AID 2284219; active = hit-call score of the fitted dose curve at least 0.9, where 1 is the maximum). The procedure, abridged: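 In this morphology assay, hNP1-derived neurons received test chemical 2 h post-plating and were fixed two days later in warm paraformaldehyde/sucrose containing Hoechst 33342. Neurites, labelled by rabbit anti-βIII-tubulin (1:800) and Alexa Fluor-488 (1:500), were counted automatically.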

Test [7] is described as follows: CCTE_Mundy_HCI_hN2_NOG_NeuriteLength: CCTE's Neurite Outgrowth Assay in human hN2 cells for Neurite Length, Mundy Lab (AID 2284220; active = hit-call score of the fitted dose curve at least 0.9, where 1 is the maximum). The procedure, abridged: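 Plate hNP1-derived neurons, then add chemical 2 h later as a 1/10 dilution. Stain with anti-βIII-tubulin then Alexa Fluor-488 secondary, and image automatically to measure neurite length.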
Test [8] is described as follows: CCTE_Mundy_HCI_hN2_NOG_NeuronCount: CCTE's Neurite Outgrowth Assay in human hN2 cells for Neuron Count, Mundy Lab (AID 2284221; active = hit-call score of the fitted dose curve at least 0.9, where 1 is the maximum). Put shortly: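 Read-out is the number of betaIII-tubulin-positive neurons imaged by automated high-content analysis, with DMSO as negative control.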
Test [9] in a line: CCTE_Mundy_HCI_Cortical_Synap_Neur_Matur_CellBodySpotCount: CCTE's Synaptogenesis and Neurite Maturation Assay in rat cortical cells for Cell Body Spot Count, Mundy Lab (AID 2284223). Put shortly: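 Rat primary cortical cultures received AraC at DIV 5 to arrest glia, were dosed with chemical at DIV 7 with media change, and were fixed at DIV 12 (288.33 h). Synaptophysin puncta on MAP2-positive cell bodies per neuron were counted by high-content imaging versus DMSO.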

Test [10] can be described thus: UKN4_HCS_LUHMES_cell_viability: Viability Assessment in the University of Konstanz (UKN) Leist Lab Neurite Outgrowth Assay in human LUHMES cells (UKN4) (AID 2284232). The procedure, abridged: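 Viability was read by high-content imaging of calcein-AM/H-33342-stained cells after 24 h toxicant exposure, staining included. Cells: human LUHMES on day 2 of dopaminergic differentiation, dosed shortly after attachment; DMSO baseline, bidirectional curve fitting.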

Test [11] is described as follows: UKN2_HCS_IMR90_cell_viability: Viability Assessment in the University of Konstanz (UKN) Leist Lab Neural Crest Cell Migration Assay in human induced IMR90 Pluripotent Stem Cells (UKN2) (AID 2284233).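 Note: cells exposed to compound for 24 h after a 24 h migration phase.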 The procedure, abridged:
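After calcein-AM/Hoechst staining, viability is quantified by high-content fluorescence imaging, relative to DMSO, in iPSC (IMR90)-derived neural crest cells. Exposure lasts 24 h, starting after a 24 h migration period on PLO/laminin/fibronectin coating.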

The nature of test [12]: CCTE_Mundy_HCI_Cortical_NOG_NeuronCount: CCTE's Neurite Outgrowth Assay in rat cortical cells for Neuron Count, Mundy Lab (AID 2284236; active = hit-call score of the fitted dose curve at least 0.9, where 1 is the maximum;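 note: neurons counted by imaging betaIII-tubulin and Hoechst stained cortical cells; cells exposed to compound for about 48 hours before fixation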). Put shortly: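 Read-out: neuron number by high-content imaging of betaIII-tubulin (Alexa Fluor-488) and Hoechst-labelled rat primary cortical cells.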
A short description of test [13]: CCTE_Mundy_HCI_hNP1_Casp3_7: CCTE's Caspase-Glo 3/7 Assay in human neuroprogenitor cells for Apoptosis, Mundy Lab (AID 2284240). Put shortly:
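Apoptosis is scored by activated caspase-3/7 luminescence in WA09-derived neural progenitor cells, measured 26.5 h after chemical dosing. Values represent gain of signal relative to DMSO vehicle.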

Test [14] can be described thus: IUF_NPC2c_oligodendrocyte_migration_120hr: Leibniz Research Institute for Environmental Medicine (IUF) 120-hour Neural Progenitor Cell Migration Assay for Oligodendrocyte Migration (NPC2c) (AID 2284297).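 Note: O4-positive oligodendrocyte migration distance divided by radial glia migration distance.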 The procedure, abridged: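 Human fetal cortex-derived neural progenitor spheres (0.3 mm) were plated on poly-D-lysine/laminin in N2 differentiation medium and exposed to 7 concentrations for 120 h, with half-medium renewal at day 3. Oligodendrocyte migration distance was normalized to radial glia migration, relative to DMSO.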

Test [15] can be described thus: IUF_NPC2a_radial_glia_migration_120hr: Leibniz Research Institute for Environmental Medicine (IUF) 120-hour Neural Progenitor Cell Migration Assay for Radial Glia Migration (NPC2a) (AID 2284298). Put shortly:
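Single 0.3 mm primary human fetal-cortex (GW 16-19) NPC spheres were plated on poly-D-lysine/laminin in N2 differentiation medium and exposed from day 0 for 120 h, half-medium refreshed day 3. Migration distance came from Hoechst nuclei-density imaging, relative to DMSO.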

The nature of test [16]: IUF_NPC2b_neuronal_migration_120hr: Leibniz Research Institute for Environmental Medicine (IUF) 120-hour Neural Progenitor Cell Migration Assay for Neuron Migration (NPC2b) (AID 2284300). The procedure, abridged: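 Primary human fetal cortex neural progenitor spheres (0.3 mm) plated on poly-D-lysine/laminin in N2 differentiation medium, exposed 120 h with half-medium refresh at day 3. TUBB3-stained neuron distance from sphere core, normalized to radial glia migration, versus DMSO.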

A short description of test [17]: IUF_NPC3_neuronal_differentiation_120hr: Leibniz Research Institute for Environmental Medicine (IUF) 120-hour Neuronal Differentiation Assay (NPC3) (AID 2284301). Put shortly:
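Value is percent TUBB3-positive neurons among Hoechst-stained nuclei in the migration area, scored by trained CNN after 120 h differentiation. Primary hNPC spheres on poly-D-lysine/laminin, N2 medium, continuous dosing from day 0, half-refeed day 3; DMSO reference.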

Test [18] can be described thus: IUF_NPC4_neurite_length_120hr: Leibniz Research Institute for Environmental Medicine (IUF) 120-hour Neuronal Morphology Assay for Neurite Length (NPC4) (AID 2284302). The procedure, abridged:
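Neurite length, the mean in um across TUBB3-stained neurons, is derived by skeletonization of high-content images after 120 h differentiation. Compound exposure, 7 concentrations plus solvent control, ran from plating of hNPC spheres on poly-D-lysine/laminin, with medium half-replaced on day 3.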

Test [19] can be described thus: IUF_NPC2-5_cytotoxicity_72hr: Cytotoxicity Assessment at 72 hours in the Leibniz Research Institute for Environmental Medicine (IUF) Neural Progenitor Cell Migration and Differentiation Assay for Cytotoxicity (NPC2-5) (AID 2284306; active = hit-call score of the fitted dose curve at least 0.9, where 1 is the maximum;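 note: LDH release into supernatant measured by resorufin fluorescence marking membrane damage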). The procedure, abridged: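 Membrane-integrity cytotoxicity at 72 h, read as LDH-driven resorufin fluorescence in supernatant. hNPC spheres from fetal cortex differentiate on coated plates in N2 medium, 37C, 5% CO2; seven serial compound concentrations plus solvent control (DMSO ≤0.1%).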

A short description of test [20]: IUF_NPC2-5_cytotoxicity_120hr: Cytotoxicity Assessment at 120 hours in the Leibniz Research Institute for Environmental Medicine (IUF) Neural Progenitor Cell Migration and Differentiation Assay (NPC2-5) (AID 2284307; active = hit-call score of the fitted dose curve at least 0.9, where 1 is the maximum). The procedure, abridged: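 Human fetal neural progenitor spheres (0.3 mm, GW 16-19 cortex) were plated on poly-D-lysine/laminin in N2 differentiation medium and exposed for 120 h, with half-medium refresh at day 3. LDH release into supernatant was read by resorufin fluorescence.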

Test [21] in a line: IUF_NPC2-5_cell_number_120hr: Cell Number Assessment at 120 hours in the Leibniz Research Institute for Environmental Medicine (IUF) Neural Progenitor Cell Migration and Differentiation Assay (NPC2-5) (AID 2284308).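 Note: count of Hoechst-stained nuclei in migration zone around plated human neural progenitor spheres.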 The procedure, abridged: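 Primary human fetal neural progenitor spheres (GW 16-19, 0.3 mm) plated on poly-D-lysine/laminin in N2 differentiation medium, exposed from day 0 for 120 h with half-medium refresh at day 3; Hoechst-positive nuclei counted in migration area versus DMSO control.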

Test [22] can be described thus: IUF_NPC2-5_viability_120hr: Viability Assessment at 120 hours in the Leibniz Research Institute for Environmental Medicine (IUF) Neural Progenitor Cell Migration and Differentiation Assay (NPC2-5) (AID 2284312). Put shortly: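 Alamar blue resorufin fluorescence read after 5 days of differentiation, with compound present from day 0 and replenished at day 3. Primary hNPC spheres on laminin-coated plates, 37C; seven concentrations plus solvent control, fitted against DMSO.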

In general, AC50 refers to the concentration giving half of the maximal activity seen. For the compound `CC(=O)[O-].CC(=O)[O-].O.O.O.[Pb+2]`, the result in [1], in test [2], in test [3], in test [4], in [5] and in [9] was inactive. Also, the outcome in [10], in test [11], in test [12], in test [13], in test [14] and in [15] was inactive. Also, the call in test [16], in test [17], in [18], in test [19], in [20] and in [21] was inactive. Besides, the compound was classed as inactive in [22]. Moreover, the values for the AC50 in [6], in test [7] and in test [8] were 2190 nM (active), 2070 nM (active) and 12000 nM (active), respectively.
